Test results published in the supplement of paper PMC10849652.
About 7,900 targets were measured; listed, in parts, are those with a hit and a random draw of the rest. About 0.6% of all pairs of compound and target were hits.

How the values were obtained:
Test in all cases: log2 fold change, soluble protein after heating vs DMSO (PISA); higher = thermal stabilisation; K562 cells, 10 uM, 30 min; active = over 0.2 and 3.5 SD of the protein, either way, in both replicates (recomputed)
[1] = compound: C1=CC=C(C=C1)[C@H](COC2=CC3=C(C=C2)NC(=O)N3)NC(=O)C4=CC=CN(C4=O)CC5=CC(=C(C=C5)F)F
In short: (§1)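 Values are thermal stability changes relative to control samples and are taken from duplicates. They are stated as log2 fold changes. Before quantification by TMTpro 16plex LC-MS/MS with equalised channel sums, K562 cells at 2×10^6 cells/mL were treated with 10 μM compound for 30 min, heated in aliquots for 3 min across 48°C-58°C, pooled, extracted in PBS with 0.5% NP-40 at 4°C, and centrifuged at 21,000xg for 90 min to give the soluble supernatant.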

[2] = compound: CC1=C(SC2=C1C(=N[C@H](C3=NN=C(N32)C)CC(=O)N)C4=CC=C(C=C4)Cl)C
In short: as §1

[3] = compound: CC1=C2C(=CC=C1)N=C(N(C2=O)C3=CC=CC=C3C)CN4C=NC5=C(N=CN=C54)N
In short: as §1

[4] = compound: Cc1sc2c(c1C)C(c1ccc(Cl)cc1)=N[C@@H](CC(=O)OC(C)(C)C)c1nnc(C)n1-2
In short: as §1

[5] = compound: c1ccc([C@@H]2C[C@H]2NC2CCNCC2)cc1
In short: as §1

Measured: log2 fold change

POLR2D (UniProt O15514)
inactive: [1] 0.003 | [2] 0.134 | [3] -0.006 | [4] 0.17 | [5] 0.045

PSMD13 (UniProt Q9UNM6)
inactive: [1] -0.008 | [2] -0.096 | [3] -0.046 | [4] -0.028 | [5] 0

PRKCG (UniProt P05129)
inactive: [1] -0.216 | [2] -0.025 | [3] 0.033 | [4] -0.017 | [5] 0.077

PLCB3 (UniProt Q01970)
inactive: [1] -0.019 | [2] -0.015 | [3] 0 | [4] -0.048 | [5] -0.062

PTPN23 (UniProt Q9H3S7)
Chain of UniProt Q9H3S7 (Q9H3S7 whole entry, looked up): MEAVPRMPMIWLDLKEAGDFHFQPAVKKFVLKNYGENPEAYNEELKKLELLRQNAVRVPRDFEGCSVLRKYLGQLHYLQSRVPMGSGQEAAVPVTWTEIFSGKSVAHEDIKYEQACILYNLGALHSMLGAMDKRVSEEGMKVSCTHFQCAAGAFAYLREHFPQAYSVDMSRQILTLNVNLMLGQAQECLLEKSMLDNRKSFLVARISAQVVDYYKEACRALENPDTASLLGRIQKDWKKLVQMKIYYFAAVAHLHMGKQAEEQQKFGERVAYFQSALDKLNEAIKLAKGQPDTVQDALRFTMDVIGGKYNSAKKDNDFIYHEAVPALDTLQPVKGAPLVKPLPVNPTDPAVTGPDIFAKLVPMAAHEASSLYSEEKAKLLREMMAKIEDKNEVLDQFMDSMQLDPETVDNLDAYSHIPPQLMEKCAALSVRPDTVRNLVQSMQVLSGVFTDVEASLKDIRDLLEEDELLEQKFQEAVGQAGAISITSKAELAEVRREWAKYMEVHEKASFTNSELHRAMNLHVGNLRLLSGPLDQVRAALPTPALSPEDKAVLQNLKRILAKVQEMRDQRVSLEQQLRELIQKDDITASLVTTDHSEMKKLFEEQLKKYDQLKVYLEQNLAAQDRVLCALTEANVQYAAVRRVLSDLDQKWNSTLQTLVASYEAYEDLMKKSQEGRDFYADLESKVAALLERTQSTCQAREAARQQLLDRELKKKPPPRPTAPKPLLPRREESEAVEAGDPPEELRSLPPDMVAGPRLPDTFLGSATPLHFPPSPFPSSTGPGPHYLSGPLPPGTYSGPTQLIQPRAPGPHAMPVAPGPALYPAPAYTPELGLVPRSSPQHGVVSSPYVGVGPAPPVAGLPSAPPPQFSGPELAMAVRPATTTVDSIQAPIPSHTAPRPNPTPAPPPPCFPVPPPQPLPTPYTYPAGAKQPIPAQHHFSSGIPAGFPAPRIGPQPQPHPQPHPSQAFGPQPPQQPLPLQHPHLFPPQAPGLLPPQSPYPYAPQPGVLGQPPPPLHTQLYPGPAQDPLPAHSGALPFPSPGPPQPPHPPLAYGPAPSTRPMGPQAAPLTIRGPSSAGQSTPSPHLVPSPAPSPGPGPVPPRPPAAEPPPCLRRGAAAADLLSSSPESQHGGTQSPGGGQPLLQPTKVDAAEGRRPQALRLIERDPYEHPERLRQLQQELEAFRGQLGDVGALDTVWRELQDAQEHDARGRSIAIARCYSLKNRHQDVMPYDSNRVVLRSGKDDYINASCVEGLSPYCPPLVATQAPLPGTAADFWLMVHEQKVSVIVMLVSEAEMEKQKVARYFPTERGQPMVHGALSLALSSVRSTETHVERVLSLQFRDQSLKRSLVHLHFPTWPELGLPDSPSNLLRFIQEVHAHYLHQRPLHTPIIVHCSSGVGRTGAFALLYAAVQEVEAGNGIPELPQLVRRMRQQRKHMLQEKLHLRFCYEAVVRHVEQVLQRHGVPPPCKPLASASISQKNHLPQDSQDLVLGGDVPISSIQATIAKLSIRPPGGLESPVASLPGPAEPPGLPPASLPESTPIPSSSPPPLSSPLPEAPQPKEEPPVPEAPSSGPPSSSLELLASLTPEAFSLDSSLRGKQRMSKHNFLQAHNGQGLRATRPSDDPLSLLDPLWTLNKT
inactive: [1] -0.038 | [2] 0.048 | [3] 0.054 | [4] 0 | [5] 0.038

PLEKHM2 (UniProt Q8IWE5)
inactive: [1] -0.027 | [2] 0.076 | [3] -0.016 | [4] 0.089 | [5] -0.048

PTP4A1 (UniProt Q93096)
Chain of UniProt Q93096 (Q93096 whole entry, looked up): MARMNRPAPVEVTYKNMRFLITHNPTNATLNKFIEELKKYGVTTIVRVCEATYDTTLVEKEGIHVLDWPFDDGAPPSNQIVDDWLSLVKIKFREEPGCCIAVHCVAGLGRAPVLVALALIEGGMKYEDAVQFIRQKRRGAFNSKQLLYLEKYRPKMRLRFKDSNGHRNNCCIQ
inactive: [1] -0.002 | [2] 0.109 | [3] 0.037 | [4] 0.001 | [5] -0.031

PSMC5 (UniProt P62195)
inactive: [1] 0.017 | [2] -0.087 | [3] -0.045 | [4] 0.006 | [5] 0.01

PLCXD1 (UniProt Q9NUJ7)
inactive: [1] -0.061

PRKD2 (UniProt M0R346)
inactive: [1] 0.081

POLA2 (UniProt Q14181)
inactive: [1] -0.023 | [2] 0.048 | [3] 0.114 | [4] -0.006 | [5] 0.034

PMPCA (UniProt Q10713)
inactive: [1] -0.015 | [2] 0.121 | [3] 0.06 | [4] 0.018 | [5] -0.047

PRPF31 (UniProt Q8WWY3)
inactive: [1] -0.07 | [2] 0.028 | [3] 0.174 | [4] -0.087 | [5] 0.005

PRCP (UniProt P42785)
Chain of UniProt P42785 (P42785 whole entry, looked up): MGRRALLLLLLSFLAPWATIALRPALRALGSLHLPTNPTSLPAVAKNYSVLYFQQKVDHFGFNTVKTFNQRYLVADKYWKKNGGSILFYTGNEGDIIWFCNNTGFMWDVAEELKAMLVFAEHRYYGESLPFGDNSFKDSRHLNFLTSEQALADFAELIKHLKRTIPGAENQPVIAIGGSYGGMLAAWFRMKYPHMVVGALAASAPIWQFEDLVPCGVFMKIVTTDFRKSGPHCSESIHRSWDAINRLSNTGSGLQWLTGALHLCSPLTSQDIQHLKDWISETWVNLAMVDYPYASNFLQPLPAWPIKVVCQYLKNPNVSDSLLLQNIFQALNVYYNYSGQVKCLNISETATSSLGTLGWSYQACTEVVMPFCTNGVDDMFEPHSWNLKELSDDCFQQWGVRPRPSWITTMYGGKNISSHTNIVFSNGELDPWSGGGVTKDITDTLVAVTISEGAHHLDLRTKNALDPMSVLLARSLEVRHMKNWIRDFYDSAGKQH
inactive: [1] 0.023 | [2] -0.036 | [3] -0.061 | [4] 0.018 | [5] 0.062

PC (UniProt P11498)
inactive: [1] -0.012 | [2] 0.031 | [3] 0.111 | [4] 0.025 | [5] -0.021

PRMT8 (UniProt Q9NR22)
Chain of UniProt Q9NR22 (Q9NR22 whole entry, looked up): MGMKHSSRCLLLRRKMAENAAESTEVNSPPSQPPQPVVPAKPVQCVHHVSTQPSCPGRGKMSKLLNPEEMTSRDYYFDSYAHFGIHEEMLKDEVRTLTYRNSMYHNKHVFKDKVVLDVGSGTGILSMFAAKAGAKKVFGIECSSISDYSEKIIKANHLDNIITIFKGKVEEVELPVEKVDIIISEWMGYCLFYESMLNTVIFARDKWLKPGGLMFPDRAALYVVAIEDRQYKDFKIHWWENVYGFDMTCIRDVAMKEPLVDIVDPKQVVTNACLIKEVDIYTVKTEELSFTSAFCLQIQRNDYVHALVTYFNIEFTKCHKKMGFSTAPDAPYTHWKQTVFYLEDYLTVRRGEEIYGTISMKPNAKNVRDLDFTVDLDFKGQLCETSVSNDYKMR
inactive: [1] -0.002 | [2] 0.133 | [3] 0.046 | [4] -0.028 | [5] -0.015

PNPLA4 (UniProt P41247)
inactive: [1] 0.068 | [2] 0.158 | [3] 0.042 | [4] 0.099 | [5] 0.178

PRMT7 (UniProt Q9NVM4)
inactive: [1] -0.051 | [2] 0.015 | [3] 0.056 | [4] 0.009 | [5] -0.027

PCYT1B (UniProt Q9Y5K3)
inactive: [1] -0.063 | [2] -0.003 | [3] 0.022 | [4] 0.042 | [5] 0.034

PGGT1B (UniProt P53609)
Chain of UniProt P53609 (P53609 whole entry, looked up): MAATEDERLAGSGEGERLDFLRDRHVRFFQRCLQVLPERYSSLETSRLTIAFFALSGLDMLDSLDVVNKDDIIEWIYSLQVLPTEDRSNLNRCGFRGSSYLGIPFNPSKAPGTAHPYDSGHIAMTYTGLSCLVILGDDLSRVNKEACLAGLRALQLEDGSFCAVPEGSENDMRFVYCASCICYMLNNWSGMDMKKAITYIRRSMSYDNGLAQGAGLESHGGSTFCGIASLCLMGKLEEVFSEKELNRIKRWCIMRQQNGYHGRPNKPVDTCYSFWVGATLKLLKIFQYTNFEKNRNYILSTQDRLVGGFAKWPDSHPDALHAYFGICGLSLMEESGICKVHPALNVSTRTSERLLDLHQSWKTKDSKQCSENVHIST
inactive: [1] 0.025 | [2] 0.066 | [3] 0.051 | [4] -0.018 | [5] -0.004

PRKAR2B (UniProt P31323)
inactive: [1] -0.065 | [2] -0.012 | [3] -0.06 | [4] -0.024 | [5] 0.007

PSMD2 (UniProt Q13200)
inactive: [1] 0.026 | [2] -0.097 | [3] -0.059 | [4] 0.008 | [5] 0.016

PRKAG1 isoform 3 (UniProt P54619)
inactive: [1] -0.008 | [2] 0.067 | [3] 0.019 | [4] -0.011 | [5] -0.017

PPP2R5C isoform 2 (UniProt Q13362)
inactive: [1] -0.065

PLCG1 isoform 2 (UniProt P19174)
inactive: [1] -0.059 | [2] 0.038 | [3] 0.033 | [4] 0.063 | [5] -0.028

PPIL4 (UniProt Q8WUA2)
inactive: [1] 0.012 | [2] -0.022 | [3] 0.036 | [4] 0.039 | [5] 0.016

PRKCB isoform 2 (UniProt P05771)
inactive: [1] -0.034 | [2] 0.028 | [3] 0.053 | [4] 0.027 | [5] -0.008

PRKACB isoform 2 (UniProt P22694)
inactive: [1] -0.06 | [2] 0.021 | [3] 0.032 | [4] -0.038 | [5] 0.003

PRKX (UniProt P51817)
active: [1] -0.754

PHKG2 (UniProt P15735)
inactive: [1] 0.028 | [2] -0.033 | [3] 0.013 | [4] 0.051 | [5] 0.026

PPP1R12B isoform 6 (UniProt O60237)
inactive: [1] -0.051

PPIL1 (UniProt Q9Y3C6)
Chain of UniProt Q9Y3C6 (Q9Y3C6 whole entry, looked up): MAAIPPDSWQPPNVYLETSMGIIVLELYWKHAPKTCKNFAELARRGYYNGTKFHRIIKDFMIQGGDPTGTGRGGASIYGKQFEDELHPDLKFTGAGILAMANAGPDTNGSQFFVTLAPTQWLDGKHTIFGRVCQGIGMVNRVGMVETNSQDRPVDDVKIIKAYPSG
inactive: [1] -0.046 | [2] 0.012 | [3] 0.021 | [4] 0.032 | [5] -0.052

PARL (UniProt Q9H300)
inactive: [1] 0.017 | [2] -0.017 | [3] 0.045 | [4] 0.028 | [5] 0.031

PCBP2 (UniProt F8VRH0)
inactive: [1] -0.033 | [2] -0.18 | [3] -0.013 | [4] 0.085 | [5] 0.026

PDE4A (UniProt P27815)
inactive: [1] -0.11 | [2] 0.128 | [3] 0.102 | [4] -0.112 | [5] 0.201

PRKACA (UniProt P17612)
inactive: [1] -0.01 | [2] 0.005 | [3] -0.053 | [4] -0.009 | [5] 0.035

PCTP (UniProt Q9UKL6)
inactive: [1] -0.033 | [2] -0.101 | [3] 0.028 | [4] -0.023 | [5] 0.018

POLR2C (UniProt P19387)
inactive: [1] -0.091 | [2] 0.125 | [3] -0.023 | [4] 0.155 | [5] -0.092

PTP4A2 (UniProt Q12974)
inactive: [1] -0.021 | [2] 0.028 | [3] 0.056 | [4] 0.052 | [5] -0.029

PHLDB1 isoform 2 (UniProt Q86UU1)
inactive: [1] -0.006 | [2] 0.073 | [3] 0.081 | [4] 0.008 | [5] 0.002

POLD1 (UniProt P28340)
inactive: [1] 0.017 | [2] 0.019 | [3] 0.094 | [4] 0.048 | [5] 0

PDE4DIP isoform 4 (UniProt Q5VU43)
inactive: [1] 0.023 | [2] 0.043 | [3] 0.046 | [4] -0.023 | [5] -0.011

PRKAB1 (UniProt Q9Y478)
inactive: [1] 0.011 | [2] 0.037 | [3] -0.024 | [4] -0.093 | [5] -0.037

PPP2R5E (UniProt Q16537)
inactive: [1] -0.045 | [2] 0.1 | [3] 0.105 | [4] -0.118 | [5] 0.05

POMK (UniProt Q9H5K3)
inactive: [1] 0.04 | [2] 0.027 | [3] -0.041 | [4] -0.067 | [5] -0.022

PIK3R1 (UniProt P27986)
inactive: [1] -0.059 | [2] 0.019 | [3] 0.138 | [4] 0.005 | [5] -0.027

PTRHD1 (UniProt Q6GMV3)
inactive: [1] -0.002 | [2] 0.056 | [3] 0.046 | [4] -0.073 | [5] 0.033

PIP4P2 (UniProt Q8N4L2)
Chain of UniProt Q8N4L2 (Q8N4L2 whole entry, looked up): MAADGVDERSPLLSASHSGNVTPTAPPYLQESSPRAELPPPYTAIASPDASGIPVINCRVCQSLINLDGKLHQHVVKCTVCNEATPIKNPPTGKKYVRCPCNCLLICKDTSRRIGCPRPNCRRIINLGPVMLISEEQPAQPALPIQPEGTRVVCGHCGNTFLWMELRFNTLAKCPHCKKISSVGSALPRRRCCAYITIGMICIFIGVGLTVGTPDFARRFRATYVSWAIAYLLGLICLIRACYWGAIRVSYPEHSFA
inactive: [1] 0.045 | [2] 0.048 | [3] -0.066 | [4] -0.017 | [5] -0.018

PRIM1 (UniProt P49642)
Chain of UniProt P49642 (P49642 whole entry, looked up): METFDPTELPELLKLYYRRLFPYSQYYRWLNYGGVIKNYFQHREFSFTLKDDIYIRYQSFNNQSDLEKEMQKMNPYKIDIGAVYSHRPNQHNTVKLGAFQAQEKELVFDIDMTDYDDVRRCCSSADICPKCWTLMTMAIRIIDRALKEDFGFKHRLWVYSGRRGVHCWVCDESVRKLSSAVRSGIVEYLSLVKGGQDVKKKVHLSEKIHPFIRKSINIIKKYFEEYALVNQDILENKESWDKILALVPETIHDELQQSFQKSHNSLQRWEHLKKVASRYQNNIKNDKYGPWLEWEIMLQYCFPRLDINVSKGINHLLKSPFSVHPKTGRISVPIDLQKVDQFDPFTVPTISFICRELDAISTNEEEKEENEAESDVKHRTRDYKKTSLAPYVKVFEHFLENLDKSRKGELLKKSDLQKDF
inactive: [1] -0.149 | [2] -0.033 | [3] 0.053 | [4] 0.033 | [5] 0.01

PPP6R1 (UniProt Q9UPN7)
inactive: [1] -0.011 | [2] 0.002 | [3] 0.108 | [4] 0.005 | [5] 0.001

PSPC1 (UniProt Q8WXF1)
inactive: [1] -0.023 | [2] -0.029 | [3] 0.038 | [4] -0.032 | [5] 0.015

PDE12 (UniProt Q6L8Q7)
inactive: [1] -0.003 | [2] 0.059 | [3] 0.12 | [4] -0.05 | [5] -0.094

PSMC3 (UniProt P17980)
inactive: [1] 0.014 | [2] -0.083 | [3] -0.058 | [4] 0 | [5] 0

PGK2 (UniProt P07205)
inactive: [1] -0.1 | [2] 0.046 | [3] 0.153 | [4] 0.037 | [5] 0.034

PMVK (UniProt Q15126)
inactive: [1] -0.156 | [2] 0.004 | [3] 0.116 | [4] 0.063 | [5] 0.028

PIK3CB (UniProt P42338)
Chain of UniProt P42338 (P42338 whole entry, looked up): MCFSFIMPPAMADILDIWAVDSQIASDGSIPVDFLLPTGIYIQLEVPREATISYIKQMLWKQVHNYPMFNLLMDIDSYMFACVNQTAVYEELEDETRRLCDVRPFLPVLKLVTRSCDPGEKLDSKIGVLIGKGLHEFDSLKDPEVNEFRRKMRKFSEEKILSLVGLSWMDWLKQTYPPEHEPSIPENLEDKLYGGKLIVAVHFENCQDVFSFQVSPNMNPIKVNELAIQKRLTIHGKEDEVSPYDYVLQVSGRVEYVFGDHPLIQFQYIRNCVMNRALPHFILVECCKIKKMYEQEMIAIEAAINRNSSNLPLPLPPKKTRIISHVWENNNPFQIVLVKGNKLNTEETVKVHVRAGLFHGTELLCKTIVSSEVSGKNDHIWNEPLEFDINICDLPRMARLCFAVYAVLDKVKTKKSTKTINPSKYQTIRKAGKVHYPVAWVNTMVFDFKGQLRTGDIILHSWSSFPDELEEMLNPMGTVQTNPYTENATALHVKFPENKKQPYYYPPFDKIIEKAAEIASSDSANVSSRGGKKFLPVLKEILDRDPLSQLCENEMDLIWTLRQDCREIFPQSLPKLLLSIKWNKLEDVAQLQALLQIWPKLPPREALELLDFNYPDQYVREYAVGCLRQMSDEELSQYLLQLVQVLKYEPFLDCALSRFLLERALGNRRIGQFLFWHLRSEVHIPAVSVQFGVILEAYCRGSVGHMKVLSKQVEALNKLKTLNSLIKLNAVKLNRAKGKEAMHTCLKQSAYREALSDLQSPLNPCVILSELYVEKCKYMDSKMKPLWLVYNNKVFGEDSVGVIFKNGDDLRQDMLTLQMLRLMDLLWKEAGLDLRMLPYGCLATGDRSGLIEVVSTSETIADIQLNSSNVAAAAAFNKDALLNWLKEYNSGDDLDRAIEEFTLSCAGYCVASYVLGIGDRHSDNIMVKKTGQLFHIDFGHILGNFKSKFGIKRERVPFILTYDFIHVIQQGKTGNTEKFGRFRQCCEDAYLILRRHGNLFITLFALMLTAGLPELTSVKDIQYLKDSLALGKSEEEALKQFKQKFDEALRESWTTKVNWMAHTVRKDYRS
inactive: [1] -0.068 | [2] 0.014 | [4] -0.01 | [5] 0.005
active: [3] 0.213
